# Results: PubChem BioAssay AID1445 (SRMLSC, 2008)
# In all, about 220,000 compounds went through this assay and about 910 (0.41%) were called active. The sample holds actives, similar compounds and a random draw of the others, so the mix is not that of the screen.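 How the source made its calls: active means primary inhibition above the hit cutoff, then over 50% inhibition at one or more dose response concentrations (cut at about 23% in these data, passing the limit was not always enough); inconclusive means conflicting primary data, or primary hits not chosen for dose response; inactive means low primary inhibition, or under 50% at every dose.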 Potency and affinity values are given separately.
# Target: Aminopeptidase N (Plasmodium falciparum (isolate 3D7)) (UniProt O96935)
# Sequence (O96935 whole entry, looked up): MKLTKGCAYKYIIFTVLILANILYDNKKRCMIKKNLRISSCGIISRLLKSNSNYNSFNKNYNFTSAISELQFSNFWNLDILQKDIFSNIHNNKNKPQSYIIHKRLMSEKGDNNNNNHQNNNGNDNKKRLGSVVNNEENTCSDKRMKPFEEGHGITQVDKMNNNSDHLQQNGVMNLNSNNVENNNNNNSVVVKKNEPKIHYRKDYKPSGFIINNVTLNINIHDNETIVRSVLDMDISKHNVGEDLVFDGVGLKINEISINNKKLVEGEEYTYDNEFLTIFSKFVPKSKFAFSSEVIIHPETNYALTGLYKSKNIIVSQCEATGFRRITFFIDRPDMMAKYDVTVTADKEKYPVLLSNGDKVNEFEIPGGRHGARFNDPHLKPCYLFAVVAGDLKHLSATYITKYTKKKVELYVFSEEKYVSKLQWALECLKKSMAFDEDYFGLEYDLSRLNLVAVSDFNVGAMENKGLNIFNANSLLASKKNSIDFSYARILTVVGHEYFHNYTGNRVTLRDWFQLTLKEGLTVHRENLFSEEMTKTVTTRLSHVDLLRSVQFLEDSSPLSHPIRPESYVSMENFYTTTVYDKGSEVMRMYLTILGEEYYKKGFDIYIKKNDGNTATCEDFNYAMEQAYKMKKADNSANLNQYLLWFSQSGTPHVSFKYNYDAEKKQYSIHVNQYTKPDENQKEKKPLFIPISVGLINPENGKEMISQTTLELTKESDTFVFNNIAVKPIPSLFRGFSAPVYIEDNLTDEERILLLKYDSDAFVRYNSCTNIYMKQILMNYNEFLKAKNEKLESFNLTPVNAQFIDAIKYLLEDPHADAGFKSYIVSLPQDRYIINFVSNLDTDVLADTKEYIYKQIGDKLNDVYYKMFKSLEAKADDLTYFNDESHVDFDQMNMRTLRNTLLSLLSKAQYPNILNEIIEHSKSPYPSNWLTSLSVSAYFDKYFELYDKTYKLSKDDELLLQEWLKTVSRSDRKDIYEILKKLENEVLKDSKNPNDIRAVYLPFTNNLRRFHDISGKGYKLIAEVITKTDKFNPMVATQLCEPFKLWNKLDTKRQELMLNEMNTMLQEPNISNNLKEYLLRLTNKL
# Assay: P. falciparum M1AAP inhibitors, biochemical, fluorogenic H-Leu-NHMec substrate, 1536-well (AID 1445);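 further: plate controls were DMSO full reaction for no effect and no enzyme background for full effect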
# Conditions: recombinant M1AAP, H-Leu-NHMec fluorogenic kinetic assay; at 30 µM, active compounds read high unless noted
row,Compound,inhibition
1,Cc1nc(-c2cccc(NS(=O)(=O)c3ccccc3)c2)cs1,12.7% (inactive)
2,CC(C)Oc1cccc(C(=O)C2CCCN(Cc3cnn(C(C)C)c3)C2)c1 (stereo not given),3.98% (inactive)
3,COc1ccc(OC)c(NC(=S)NCc2cccnc2)c1,4.71% (inactive)
4,COc1ccc(C(C(=O)NC(C)(C)C)N(Cc2cccs2)C(=O)CCC(=O)Nc2cc(C)on2)cc1 (stereo not given),-3.34% (inactive)
5,CCn1cc(C(=O)O)c(=O)c2cc(F)c(N/N=C/c3ccccc3[N+](=O)[O-])cc21,-4.53% (inactive)
6,Oc1ccc(-c2nc(=S)[nH][nH]2)cc1,44.3% (inactive)
7,COc1ccc(C2CC(c3c(-c4ccccc4)c4cc(Cl)ccc4[nH]c3=O)=NN2S(C)(=O)=O)cc1OC (stereo not given),13.3% (inactive)
8,Cc1ccc(-c2cc(NC(=O)CSc3n[nH]c(N)n3)n(-c3ccccc3)n2)cc1,3.01% (inactive)
9,O=CN1N=C(c2ccccc2)CC1c1ccccc1[N+](=O)[O-] (stereo not given),0.38% (inactive)
10,N#C/C(=N\Nc1cccc(Cl)c1)C(=O)c1ccccc1,23.3% (active)
11,O=C(CSCc1ccccc1)N1CCN(c2cccc(C(F)(F)F)c2)CC1,6.51% (inactive)
12,CC1C/C(=N/Nc2ccc([N+](=O)[O-])cc2[N+](=O)[O-])CC(C)(C)C1 (stereo not given),-1.42% (inactive)
13,Cc1csc(NC(=O)CSc2nc(C(C)C)nc3c2c(=O)n(C)c(=O)n3C)n1,-1.73% (inactive)
14,O=C1OC(c2cccs2)=N/C1=C\c1ccc(-c2cccc(Cl)c2)o1,24.5% (active)
15,Cc1nc2sc(C(c3ccc(C(C)C)cc3)N3CCN(CCO)CC3)c(O)n2n1 (stereo not given),1.32% (inactive)
16,O=C(NCc1ccc2c(c1)OCO2)C1CC(=O)N(CCc2ccccc2)C1 (stereo not given),0.19% (inactive)
17,Cc1nc(-c2cccc(S(=O)(=O)N3CC(C)OC(C)C3)c2)cs1 (stereo not given),-2.63% (inactive)
18,Cc1nc(CNC(=O)c2cc(COc3ccc(F)cc3Cl)on2)cs1,3.28% (inactive)
19,Cc1nn2c(N3CCCC3)c3c(nc2c1-c1ccccc1)CCC3,7% (inactive)
20,CCOCCCNCc1cccc(OCc2ccc(F)cc2)c1,-0.98% (inactive)

row,Compound,inhibition
1,O=C(O)c1c2c(nc3ccc(S(=O)(=O)N4CCC(C(=O)N5CCCCC5)CC4)cc13)CCCC2,4.87% (inactive)
2,CN1CCN(c2oc(/C=C/c3ccccc3)nc2C#N)CC1,16.3% (inactive)
3,O=C(NC(=S)NC1C2CC3CC(C2)CC1C3)C12CC3CC(CC(C3)C1)C2 (stereo not given),5.47% (inactive)
4,CCCCNC(=O)Cn1c(=O)oc2cc(S(=O)(=O)N3CC(C)CC(C)C3)ccc21 (stereo not given),2.08% (inactive)
5,CNC(=O)c1cc2c(ccc3ccccc32)o1,3.24% (inactive)
6,O=C(Nc1ccc(-n2ccnc2P(=O)(O)c2ccccc2)cc1)c1ccccc1Cl,75.1% (active)
7,Cc1ccc(C(=O)N/N=C\c2ccc(-c3ccc([N+](=O)[O-])cc3)o2)cn1,9.19% (inactive)
8,COc1ccc(NC(=S)NC(=O)/C=C/c2cccs2)cc1,10.7% (inactive)
9,Nc1nnc(CC(=O)N/N=C/c2cccc([N+](=O)[O-])c2)s1,-3.46% (inactive)
10,CCOC(=O)CCCCC(=O)c1[nH]c(=O)[nH]c1CSc1nc(-c2ccccc2)c(C#N)c(=O)[nH]1,23.6% (active)
11,COc1ccc(C2c3ccc(O)cc3Oc3ncn(CCCO)c(=N)c32)cc1 (stereo not given),8.86% (inactive)
12,CCOC(=O)c1c(NC(=O)C2CCCO2)sc(C)c1C (stereo not given),2.42% (inactive)
13,C=CCn1c(COc2ccccc2)nnc1SC(C)C(=O)N/N=C/c1cc(Cl)ccc1O (stereo not given),46.5% (active)
14,CCC(=O)N1CCN(C(C)=O)C1c1ccccc1 (stereo not given),-1.61% (inactive)
15,Cc1ccc(NC(=O)c2cc(-c3ccco3)on2)cc1C,3.16% (inactive)
16,CCCCN(C)c1c(N2CCC(C(=O)OCC)CC2)c(=O)c1=O,12.2% (inactive)
17,COc1ccc(-c2[nH]c(-c3ccccc3)nc2SCC(=O)NCc2ccco2)cc1OC,4.65% (inactive)
18,Cc1ncc(CO)c(/C=N/NC(=S)Nc2ccc(C(C)C)cc2)c1O,9.46% (inactive)
19,COc1cc(/C=C(/C#N)c2ccc(F)cc2)ccc1OCc1ccc(C(=O)O)o1,27.4% (active)
20,CC1CCN(C(=O)C2CCN(S(=O)(=O)c3cc(Cl)ccc3Cl)CC2)CC1,0.81% (inactive)

row,Compound,inhibition
1,CCC(C)(C(=O)NC1CCCCC1)N(CC1CCCO1)C(=O)CNC(=O)c1ccccc1 (stereo not given),4.25% (inactive)
2,COCCn1c(SCC(=O)Nc2cccc(OC)c2)nc2c(oc3ccccc32)c1=O,-5.31% (inactive)
3,C=CCSc1nnc(NC(=O)c2ccc(Cl)nc2)s1,2.22% (inactive)
4,Cc1oc(C)c2c(=O)ccc3c(c12)OC(N)=C(C#N)C3c1ccccc1 (stereo not given),12.5% (inactive)
5,N#CC1=C(N)OC2=C(C(=O)CCC2)[C@]12C(=O)N(CC(N)=O)c1ccccc12,9.16% (inactive)
6,N#C/C(=C/c1ccncc1)c1nc2ccccc2s1,-2.18% (inactive)
7,O=C(c1ccccc1)N1CCC(O)(c2ccc3c(c2)OCO3)CC1,-2.13% (inactive)
8,O=C(CCC1CC(=O)Nc2ccccc21)NCc1ccc(F)cc1 (stereo not given),5.98% (inactive)
9,COC(=O)c1ccc(OS(=O)(=O)N(C)C)cc1,-0.39% (inactive)
10,N#Cc1nc(COc2ccc(-c3ccccc3)cc2)oc1NCCCN1CCOCC1,-3.18% (inactive)
11,CCOc1ccccc1NC(=O)CCNC(=O)c1ccc(Cl)cc1,-0.92% (inactive)
12,O=C(O)c1c2c(nc3ccc(S(=O)(=O)N4CCC(C(=O)NC5CCCC5)CC4)cc13)CCCCC2,26.5% (active)
13,COc1cc2c(cc1OC)CN(C(=O)CSc1nnc(C)s1)CC2,25.4% (active)
14,N/C(=N\OC(=O)Cc1ccccc1[N+](=O)[O-])c1ccccn1,-2.27% (inactive)
15,N#CC1=C(N)C2=CCCC[C@H]2[C@H](c2ccc(Br)cc2)C1(C#N)C#N,1.37% (inactive)
16,Cc1cc2cc(C(c3nnnn3Cc3ccco3)N3CCc4ccccc4C3)c(=O)[nH]c2cc1C (stereo not given),14% (inactive)
17,CCN(CC)C(=O)C1CCCN(Cc2ccc(OC)c(C)c2)C1 (stereo not given),-5.17% (inactive)
18,COCC(=O)NC1CCCCCC1,2.18% (inactive)
19,Cc1cc2c(cc1C)NC(c1ccccn1)C1=C(CC(C)(C)CC1=O)N2 (stereo not given),23.3% (active)
20,O=C(C1CCCCC1)N1CCCn2c1nc1ccccc12,26.8% (active)
